± gives the standard deviation of the averaged measurements. In all, about 33,000 sequences were measured (“E-score (dimensionless, -0.5 to 0.5)”: median about -0.049, highest 2% from about 0.37 on). The full list was thinned out, with the highest values kept by preference.
test system: T1, PmTbr T-box DNA-binding domain (GST fusion); assay: PBM E-score of 8-mer (E-score (dimensionless, -0.5 to 0.5)); Tbr is Tbrain of the sea star Patiria miniata (Pm) or the sea urchin Strongylocentrotus purpuratus (Sp); higher = stronger binding preference; conditions: the construct has about 5 more residues each side
T1 sequence: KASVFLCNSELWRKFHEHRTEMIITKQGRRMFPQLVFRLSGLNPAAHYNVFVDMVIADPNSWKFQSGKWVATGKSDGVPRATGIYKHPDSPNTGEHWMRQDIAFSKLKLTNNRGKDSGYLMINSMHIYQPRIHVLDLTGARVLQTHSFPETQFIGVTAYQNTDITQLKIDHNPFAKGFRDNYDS
Method: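 Universal protein-binding microarray (Agilent AMADID 016060, 60-bp probes with a 35-bp variable region) incubated with 200 nM GST-fused Patiria miniata Tbr T-box DNA-binding domain (residues 272-466) in PBS pH 7.5. Scored for every ungapped 8-mer (given with its reverse complement) by the Universal PBM Analysis Suite as E-score (modified Wilcoxon-Mann-Whitney enrichment, range -0.5 to 0.5; >0.45 counts as bound) and Z-score of median probe intensity. Two replicate arrays (datasets 1 and 2).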
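Further: 200 nM protein in PBS on universal arrays averaged over duplicate arrays.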

| Sequence | PBM E-score of 8-mer |
| --- | --- |
| ACGGCCTC | -0.166 ± 0.071 |
| AACCTCGA | 0.0311 ± 0.022 |
| AACACGTG | 0.38 ± 0.016 |
| GAACTACA | 0.0281 ± 0.036 |
| CATTCTTA | -0.235 ± 0.007 |
| CACCTTTA | 0.404 ± 0.013 |
| ACAAGGTG | 0.429 ± 0.006 |
| TCAGTCGA | -0.0383 ± 0.035 |
| GAACTATC | -0.095 ± 0.022 |
| GGTGTCAA | 0.474 ± 0.0055 |
| TTAAGAAA | -0.165 ± 0.066 |
| GGGTGTAA | 0.385 ± 0.013 |
| AGAGTTGC | 0.0099 ± 0.0045 |
| GGGCCTAA | -0.148 ± 0.024 |
| CTGTGACA | 0.3356 ± 0.0016 |
| AACCTCCG | 0.0421 ± 0.042 |
| ACGTGAGG | 0.159 ± 0.04 |
| AGGTGATC | 0.219 ± 0.0025 |
| GGCGAGAA | 0.339 ± 0.005 |
| ACGCGTGC | 0.14 ± 0.034 |
| TCCTATAA | -0.189 ± 0.068 |
| CCACTTCA | 0.13 ± 0.034 |
| ACACAGTG | 0.229 ± 0.005 |
| CACACGTG | 0.376 ± 0.019 |
| ACTTAAAG | 0.0623 ± 0.041 |

| Sequence | PBM E-score of 8-mer |
| --- | --- |
| AGTGCGAA | 0.4725 ± 0.00067 |
| CGCTTTCA | 0.0848 ± 0.014 |
| AATCTTTA | -0.0517 ± 0.059 |
| CTGTCATC | 0.141 ± 0.036 |
| GACGACAC | 0.305 ± 0.034 |
| ACCACCTC | 0.341 ± 0.027 |
| CAACACCG | 0.3 ± 0.013 |
| CCCACCAC | -0.0276 ± 0.048 |
| CCGATCCG | -0.094 ± 0.017 |
| CGTTCGCA | 0.38 ± 0.037 |
| AGCACCTG | 0.415 ± 0.0079 |
| CTTTCACA | 0.444 ± 0.0053 |
| ATGGTGCC | 0.193 ± 0.051 |
| CGTGTCAA | 0.4335 ± 0.00096 |
| CAGCTTGG | 0.0903 ± 0.044 |
| TACACATA | 0.115 ± 0.032 |
| GGCAACAC | 0.38 ± 0.0047 |
| TGAGAGAA | 0.0636 ± 0.079 |
| CTCCTTGC | -0.127 ± 0.067 |
| GAGCGAAC | 0.0537 ± 0.089 |
| ATAGTGTG | 0.393 ± 0.033 |
| GACCTATC | -0.0538 ± 0.05 |
| GAACCTAC | -0.179 ± 0.00047 |
| ATAAGTGG | 0.124 ± 0.042 |
| ACGAGAAC | 0.0117 ± 0.058 |

| Sequence | PBM E-score of 8-mer |
| --- | --- |
| CCATGGCC | -0.263 ± 0.011 |
| GAGGTGCC | 0.409 ± 0.03 |
| ATGTCACC | 0.385 ± 0.015 |
| GATAACCC | 0.0272 ± 0.031 |
| ATGTTAGA | -0.236 ± 0.027 |
| CGCACCGC | 0.222 ± 0.063 |
| ACTCGCGC | 0.29 ± 0.014 |
| TATCTACA | -0.0338 ± 0.029 |
| CACAGGTC | 0.15 ± 0.028 |
| TAGTGTGA | 0.446 ± 0.0044 |
| AGTGTGAC | 0.467 ± 0.0075 |
| AAGCGCGC | 0.106 ± 0.015 |
| CCTTGTTA | 0.126 ± 0.011 |
| ACTCACAG | 0.314 ± 0.043 |
| ACTCAGCA | -0.151 ± 0.053 |
| GATTTTGC | 0.189 ± 0.061 |
| ACACGTCG | 0.391 ± 0.018 |
| ATGTTAAC | 0.161 ± 0.015 |
| CACTTCGG | 0.363 ± 0.015 |
| CCTGACAA | 0.207 ± 0.027 |
| CGCACTCA | 0.161 ± 0.074 |
| TATGATAA | -0.0124 ± 0.036 |
| CGACGGGA | -0.129 ± 0.036 |
| GGTGTGGA | 0.432 ± 0.015 |
| AAGATGGA | -0.228 ± 0.058 |

| Sequence | PBM E-score of 8-mer |
| --- | --- |
| GGTGTTTA | 0.399 ± 0.015 |
| GCACACAC | 0.219 ± 0.039 |
| TGCCATAA | 0.0817 ± 0.098 |
| TAGCACCA | 0.403 ± 0.015 |
| CGTGCAGC | 0.0118 ± 0.029 |
| CGTGTGTC | 0.204 ± 0.018 |
| ATACTCCG | -0.00617 ± 0.029 |
| AGAACGAG | -0.0902 ± 0.0033 |
| AAGTGCTA | 0.448 ± 0.016 |
| AGATGTCC | -0.322 ± 0.016 |
| ATAGAACC | -0.0785 ± 0.034 |
| TATTCCGA | -0.274 ± 0.013 |
| AATGTGTC | 0.425 ± 0.0071 |
| CATTCACA | 0.385 ± 0.0049 |
| ATCCCGCG | -0.042 ± 0.095 |
| ATGCCCAC | -0.186 ± 0.051 |
| ACTCTTTC | -0.00346 ± 0.013 |
| AAGCGCGG | 0.0485 ± 0.038 |
| GAGTCACA | 0.237 ± 0.0075 |
| CTAACATC | -0.1377 ± 0.00032 |
| ACCTATTG | 0.129 ± 0.034 |
| ACAAGAGG | -0.108 ± 0.048 |
| ATGAGGTG | 0.382 ± 0.018 |
| GTTGTTGA | 0.245 ± 0.029 |
| GGGGGTGA | 0.2941 ± 0.0011 |

| Sequence | PBM E-score of 8-mer |
| --- | --- |
| ATTTCGCA | 0.378 ± 0.0045 |
| ACAAGTCT | 0.103 ± 0.044 |
| CACCAGTA | 0.132 ± 0.018 |
| ACGTGTGG | 0.362 ± 0.017 |
| AGGAAGGG | -0.28 ± 0.01 |
| TCCCCAGA | -0.207 ± 0.12 |
| CCGCTGAA | -0.279 ± 0.04 |
| CAGGCTTA | -0.197 ± 0.047 |
| ATCGTCAC | 0.403 ± 0.0068 |
| CGAATGGC | 0.0367 ± 0.0062 |
| CTAGCCAG | -0.185 ± 0.027 |
| GGTGCTCA | -0.112 ± 0.025 |
| ACTGTTAC | 0.118 ± 0.043 |
| AAAAGTGC | 0.2475 ± 0.00082 |
| TCTGACAA | 0.112 ± 0.048 |
| CATGACAC | 0.389 ± 0.0048 |
| CAGTGCGG | -0.0389 ± 0.1 |
| CAAGTGTA | 0.178 ± 0.035 |
| GGTGCGGA | 0.405 ± 0.015 |
| ATGGAGGA | -0.217 ± 0.015 |
| TCGAAAGA | -0.172 ± 0.05 |
| GGCGTTAA | 0.377 ± 0.024 |
| ACACCACT | 0.254 ± 0.012 |
| ACCCTCAA | 0.0906 ± 0.052 |
| CTCGTCAA | 0.141 ± 0.04 |

| Sequence | PBM E-score of 8-mer |
| --- | --- |
| ATGTGAGG | 0.215 ± 0.026 |
| ATCGAACA | -0.0797 ± 0.051 |
| GAGCGCGA | 0.291 ± 0.019 |
| CAGTGTGC | 0.0644 ± 0.04 |
| ACGAATGG | 0.0417 ± 0.027 |
| ACATTACC | -0.144 ± 0.023 |
| GCTCACAC | 0.424 ± 0.01 |
| CGTTAGCA | 0.394 ± 0.012 |
| AATGTCAT | -0.164 ± 0.033 |
| CTCGTCCC | -0.303 ± 0.016 |
| AACAGCCC | -0.015 ± 0.027 |
| CAGCCCTG | -0.294 ± 0.015 |
| AGTGACAC | 0.44 ± 0.0087 |
| AGAAGGTA | -0.2003 ± 0.00059 |
| ATCACCAG | -0.0506 ± 0.043 |
| CCCTTAAG | -0.00471 ± 0.02 |
| GACACCGA | 0.286 ± 0.024 |
| CACACGGC | 0.0461 ± 0.026 |
| AGTGTGTC | 0.248 ± 0.0093 |
| CAAGTGGC | 0.268 ± 0.028 |
| AAACCTGT | 0.0415 ± 0.013 |
| AACACTCA | 0.323 ± 0.0094 |
| AGCTATAA | -0.182 ± 0.011 |
| TACACCAA | 0.0439 ± 0.018 |
| GTCGCACA | 0.353 ± 0.025 |

| Sequence | PBM E-score of 8-mer |
| --- | --- |
| CCAGAGCC | -0.17 ± 0.0096 |
| CCCAGAAC | -0.157 ± 0.065 |
| CATCCTCA | -0.0261 ± 0.11 |
| GGCGACAC | 0.402 ± 0.019 |
| GTGTTAGA | 0.419 ± 0.0094 |
| AACACCGG | 0.155 ± 0.04 |
| CATGTGTC | 0.309 ± 0.03 |
| ATGTGTCC | 0.0956 ± 0.026 |
| CACACTGA | 0.2581 ± 0.00048 |
| ATCACTTG | 0.216 ± 0.045 |
| AGACCTAT | -0.2143 ± 0.00038 |
| CAGTGAGA | 0.181 ± 0.028 |
| CACAACAA | 0.278 ± 0.0061 |
| CCTAGTTC | -0.072 ± 0.0041 |
| AAGAAAAC | -0.0889 ± 0.032 |
| AAGCGCCG | -0.0564 ± 0.022 |
| GACACATA | 0.322 ± 0.038 |
| CGTGACAG | 0.27 ± 0.015 |
| AAACGTTG | -0.22 ± 0.042 |
| TAACACAA | 0.313 ± 0.0094 |
| ACAAGTAT | 0.112 ± 0.028 |
| ATTCACGC | 0.4258 ± 0.0014 |

Reference: the supplement of paper PMC4166925
